GALK inh – GALK (human) enzyme inhibition | 44,000 tested, under 10 active | P51570 | recombinant GALK, Kinase-Glo ATP luminescence, 1 h | Potency, µM (doses to about 57.5 µM), usual class: inhibitors
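5 nM GALK; 35 uM ATP; 100 uM D-galactose; 20 mM HEPES pH 8.0, 5 mM MgCl2, 60 mM NaCl, 1 mM DTT, 0.01% BSA; 1 h RT; Kinase-Glo Plus luminescence.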
S16 viability – toxic to S16 Pmp22-F2sN Schwann cells | S16 Pmp22-F2sN Schwann cells viability, CellTiter-Glo, 24 h | Potency, µM (highest dose often 57.5 µM), usual class: cytotoxic | actives 0.48% (n = 43,000) | AID 1508642; also: nearly all actives have a fitted effect of over 65% in size
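Viability was measured by CellTiter-Glo luminescence (15 min, room temperature). This followed 24 h at 37 °C of compound exposure (23 nL pin transfer) in S16 Pmp22-F2sN Schwann cells, 500-1,000 per well.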
PMP22 txn prim – PMP22 gene transcription modulation | S16 Pmp22-F2sN Schwann cells (luciferase reporters placed in the Pmp22 gene), FLuc/NLuc coincidence luminescence, 24 h | Potency, µM (top dose mostly 57.5 µM), hits mostly inhibitors | actives 2% (n = 43,000) | AID 1508649; active = clear falling dose curves in both reporters; inconclusive = both reporters move, but less clearly or upward; inactive = either reporter flat; the % is the NLuc reporter signal
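Schwann cells carrying the coincidence reporter were exposed to library compounds for 24 h at 37C, then lysed and read for FLuc and, after quenching, NLuc luminescence on a CCD imager.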
TSG101-PTAP inh – blocks PTAP binding to human TSG101, validation; Potency, µM (top dose mostly 115 µM), most hits filed as inhibitors; Fluorescence polarization, FITC-PTAP peptide/Tsg101, 20 min; Q99816; 44,000 tested, under 10 active; AID 1347069
Target sequence (Q99816 whole entry, looked up): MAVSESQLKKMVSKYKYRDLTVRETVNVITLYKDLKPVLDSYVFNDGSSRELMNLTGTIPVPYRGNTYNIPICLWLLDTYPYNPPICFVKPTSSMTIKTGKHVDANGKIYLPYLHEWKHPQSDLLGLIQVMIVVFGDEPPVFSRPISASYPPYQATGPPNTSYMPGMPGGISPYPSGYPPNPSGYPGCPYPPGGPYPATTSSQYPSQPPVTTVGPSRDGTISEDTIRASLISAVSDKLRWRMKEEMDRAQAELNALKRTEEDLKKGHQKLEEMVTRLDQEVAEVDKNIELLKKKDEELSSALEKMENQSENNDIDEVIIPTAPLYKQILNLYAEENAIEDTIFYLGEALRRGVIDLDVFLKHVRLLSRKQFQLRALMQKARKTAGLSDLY
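qHTS FP binding, 20 min r.t.: 10 uM Tsg101 domain + 50 nM FITC-PTAP peptide, pH 7.5 HEPES buffer with TCEP and EDTA.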
pS6 MEF inh – mTORC1 pathway inhibition measured by phospho-rpS6. Tsc2-/- p53-/- MEF, phospho-rpS6 immunofluorescence/PI, 24 h. Potency, µM (highest dose often 38.3 µM), usual class: inhibitors. actives 0.78% (n = 44,000). AID 493208; also: nearly all actives have a fitted effect of over 50% in size
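Readout is phospho-S6 Alexa 488 signal normalized to PI per well, reported as % active cells with thresholds set from rapamycin (7.5 nM) and DMSO controls. Cells: Tsc2-/-, p53-/- MEFs, 24 hrs compound at 37 C; PI cell number serves as viability.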
Of the large screens only hits and unclear results are named; the others gave an inactive call. Compounds with a hit are over-represented: about 2.8% of the library has one in this group of screens. Unless noted, calls follow the shape of the dose curve; as a rule, active = well fitted curve in the direction sought with a large enough effect; inconclusive = small, poorly fitted or top-dose-only effect, or another doubt; inactive = no such curve, though single readings can be large; an effect the other way counts as inactive or inconclusive.

COc1cccc(N2CCN(S(=O)(=O)c3ccc(-c4cnc(C5CC5)o4)cc3)CC2)c1	S16 viability 15.8µM, PMP22 txn prim inconclusive
O=C(CCSCc1ccccc1Cl)NCCc1ccccc1	none
CCCCCn1c(=O)[nH]c2cc(C(=O)NCc3ccc(Cl)cc3)ccc2c1=O	none
O=C(Nc1c(O)c2ccccc2oc1=O)c1cccc(F)c1	none
Cc1ccc(Cl)cc1N1CCN(C(=O)c2ccc(CS(=O)c3ccccc3)o2)CC1 (configuration not stated)	S16 viability inconclusive, PMP22 txn prim 10µM, pS6 MEF inh inconclusive
CCN(CC)CCNC(=O)c1ccc(Cn2c(=O)c3cccn3c3cccnc32)cc1	pS6 MEF inh 3.3µM
COc1ccc(N(Cc2ccccc2)C(=O)c2nc(S(C)(=O)=O)ncc2Cl)cc1	S16 viability 4.5µM, PMP22 txn prim 1.8µM, pS6 MEF inh 2.1µM
O=C(NC1CC(=O)N(c2cccc(F)c2)C1)C(c1ccccc1)c1ccccc1 (configuration not stated)	none
Cc1cc(C)c(NS(=O)(=O)c2ccc(-c3cnc(C4CC4)o3)cc2)c(C)c1	S16 viability 0.794µM, PMP22 txn prim inconclusive, pS6 MEF inh inconclusive
O=C(NCC(c1ccco1)S(=O)(=O)c1cccs1)c1ccccc1F (configuration not stated)	none
CCN(CC)S(=O)(=O)c1ccc(NC(=O)CCc2c(C)nc3cc(-c4ccc(Cl)cc4)nn3c2C)cc1	S16 viability inconclusive, PMP22 txn prim 7.8µM, pS6 MEF inh 12µM
COc1ccc(-c2noc(CN3CCN(c4cccc(Cl)c4)CC3)n2)cc1	none
Cc1c(C(=O)N(C)C)sc2c1c(=O)n(-c1ccc(F)cc1)c(=O)n2Cc1cc(=O)n2ccccc2n1	none
CC(C)OCCCNC(=O)CCCn1c(SCC(=O)c2ccc(F)cc2)nc2c(sc3ccccc32)c1=O	none
COc1ccc(N(C(=O)Cn2nnc3ccccc32)C(C(=O)NCc2ccccc2)c2ccc(F)cc2)cc1 (configuration not stated)	none
CC1=C(C(=O)Nc2ccc(Cl)cc2)C(c2ccccc2)n2ncc(C(=O)Nc3ccccc3)c2N1 (configuration not stated)	S16 viability inconclusive, PMP22 txn prim inconclusive, pS6 MEF inh inconclusive
CCc1ccccc1NC(=O)C(=O)NCCc1sc(-c2cccc(F)c2)nc1C	PMP22 txn prim inconclusive
CCCCCc1nn2cc(-c3ccccc3)nc2s1	GALK inh inconclusive
CCC1CCc2nc3sc(C(=O)Nc4cccc(F)c4)c(N)c3cc2C1 (configuration not stated)	PMP22 txn prim inconclusive, pS6 MEF inh inconclusive
COc1ccc(C2CC(=O)c3cc(-c4nc(-c5ccc(Cl)cc5)cs4)c(=O)[nH]c3C2)cc1OC (configuration not stated)	none
Cc1ccc(C)c(N2CCN(CCCNc3ncnc4onc(-c5ccc(Cl)cc5)c34)CC2)c1	none
O=S(=O)(c1cccc(Cl)c1)n1c(/C=C/c2ccccc2Cl)nc2ccccc21	S16 viability 12.6µM, PMP22 txn prim inconclusive
CCCCc1ccc(Nc2cc(C)nc(-n3nc(C)cc3C)n2)cc1	S16 viability inconclusive, PMP22 txn prim 15µM
Cc1ccc(C(=O)OCc2cc(=O)n3nc(CC(C)C)sc3n2)cc1	none
COc1ccc(C)cc1NC(=O)C(Cc1ccccc1)NS(=O)(=O)c1ccc(Br)s1 (configuration not stated)	PMP22 txn prim inconclusive, pS6 MEF inh 6.56µM
CCCCS(=O)(=O)c1oc(-c2cccs2)nc1S(=O)(=O)c1ccc(F)cc1	S16 viability 2.82µM, PMP22 txn prim 3.03µM, pS6 MEF inh 2.07µM
Cc1nn(C)c2c1c(C(F)(F)F)cc(=O)n2CC(=O)N1CCC(C)CC1	pS6 MEF inh inconclusive
CCS(=O)(=O)c1ncc(Cl)c(C(=O)N2CCN(c3cccc(Cl)c3)CC2)n1	S16 viability 4.5µM, PMP22 txn prim inconclusive, pS6 MEF inh 2.6µM
CCS(=O)(=O)c1oc(-c2ccc(F)cc2)nc1S(=O)(=O)c1ccccc1	S16 viability 3.16µM, PMP22 txn prim 2.51µM, pS6 MEF inh 0.131µM
Cc1ccc(S(=O)(=O)c2nc(-c3ccc(F)cc3)oc2N2CCN(c3ccccc3)CC2)cc1	none
C=Cc1ccc(Cn2c(C(=O)O)c(CNCc3ccc(F)cc3)c3ccc(C)cc32)cc1	S16 viability 28.2µM, PMP22 txn prim inconclusive
COc1ccc(-c2nnc(SCc3cc(=O)c4cc(C)cc(C)c4[nH]3)n2C)cc1	S16 viability inconclusive, PMP22 txn prim 14.1µM, pS6 MEF inh inconclusive
CCOc1ccc(Nc2nc(-c3cccc(Cl)c3)c3c(n2)-c2ccccc2OC3)cc1	pS6 MEF inh 2.3µM
CCN(CC)c1ccc(NS(=O)(=O)c2ccc(-c3cnc(C4CC4)o3)cc2)c(C)c1	S16 viability 1.78µM, PMP22 txn prim inconclusive
CCN(CC)C(=O)CSc1nc(-c2ccc(C)cc2)nc2c1Cc1c(CO)cnc(C)c1O2	GALK inh inconclusive, S16 viability 10µM, PMP22 txn prim inconclusive
CC(C)Cc1nn2c(=O)cc(COC(=O)c3cccc(NC(=O)CCc4ccccc4)c3)nc2s1	S16 viability inconclusive
COc1cc(OC)c(NC(=O)c2c3c(nc4ccccc24)C(=O)N(C2CCCCC2)C3)cc1Cl	S16 viability 25.1µM, PMP22 txn prim inconclusive
N#C/C(=C\c1ccc(-c2ccc(F)cc2F)o1)c1nc2ccccc2[nH]1	PMP22 txn prim inconclusive, pS6 MEF inh 13.1µM
COc1cc(-c2nc3sccn3c2Nc2c(C)cccc2C)ccc1O	none
CCOC(=O)N1CCN(Cc2nc3cc(NC(=O)CC(C)C)ccc3n2C(C)C)CC1	PMP22 txn prim inconclusive, pS6 MEF inh inconclusive
Cc1cccc(C(=O)Nc2c(C(=O)NCc3ccc(Cl)cc3)sc3nc(C)cc(C)c23)c1	S16 viability inconclusive, PMP22 txn prim inconclusive, pS6 MEF inh 13µM
Cc1ccc(NC(=O)CSc2ccc(-c3ccccn3)nn2)cc1F	pS6 MEF inh 14.7µM
CC(C)OCc1cc(CN2CCN(c3ccccc3)CC2)c(O)c2ncccc12	S16 viability inconclusive, PMP22 txn prim 5.12µM, pS6 MEF inh inconclusive
CCCN1CCN(c2ncnc3sc(C(=O)Nc4ccc(OC(F)(F)F)cc4)c(C)c23)CC1	S16 viability inconclusive, PMP22 txn prim inconclusive, pS6 MEF inh 16µM
O=C(NCc1ccccc1)N1CCc2c(sc3c2CCCC3)C1c1ccccc1 (configuration not stated)	S16 viability inconclusive, PMP22 txn prim 7.81µM
COc1ccc(C)cc1NC(=O)CCNS(=O)(=O)c1cccc2nonc12	pS6 MEF inh 21µM
CCOC(=O)c1ccccc1NC(=O)n1ncc2cc(Cl)ccc21	none

Compound activity deposited in PubChem by National Center for Advancing Translational Sciences (NCATS).
